Screening results: PubChem, National Center for Advancing Translational Sciences (NCATS)
KinaseGlo FLuc – blocks Kinase-Glo luciferase, a counter-screen artifact | Q27757 | Kinase-Glo luciferase, ATP luminescence, 8 min | Potency, µM (top dose mostly 38.3 µM), actives largely listed as inhibitors | hit rate 0.28% among 200,000 | AID 1379; further: nearly all actives have a fitted effect of over 60% in size
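Inhibition of Kinase-Glo luciferase light generation was assessed at 10 uM ATP in pH 7.2 imidazole buffer, with luminescence measured after eight minutes at ambient temperature.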
ELG1 genotoxic – inducers of genotoxicity in HEK293T ELG1-luciferase cells; HEK293T ELG1-luciferase reporter, luminescence, 16 h; Potency, µM (series often up to 46 µM), actives largely listed as activators; hit rate 1.3% among 330,000; AID 504466; further: nearly all actives have a fitted effect of over 60% in size
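HEK293T cells expressing luciferase-tagged ELG1 were treated with compound or DMSO for 16 hr at 37°C. Luciferase activity was then read after 30 min with ONE-Glo at room temperature; rising signal flags genetic stress.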
NPC1 prom act – activators of NPC1 promoter; Huh7 NPC1 promoter luciferase reporter, 24 h; Potency, µM (highest dose often 9.22 µM), most hits filed as activators; hit rate 2.4% among 320,000; further: nearly all actives have a fitted effect of over 60% in size
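Quantitative HTS used a cell-based reporter: Huh7 cells stably bearing the NPC1 promoter upstream of luciferase were treated with compounds for 24 h, and promoter activation was read as luminescence.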
SMN2 splice up – enhancers of SMN2 splice variant expression. HEK293 SMN2-luciferase splicing reporter, luminescence, 30-36 h. Potency, µM (doses to about 46.1 µM), most hits filed as activators. hit rate 2.8% among 210,000. AID 1458; further: nearly all actives have a fitted effect of over 55% in size
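HEK293 cells carry an SMN2 […]–luciferase reporter in which exon 7 inclusion puts luciferase in frame. Cells were plated 10-12 h before compound addition, then incubated 30-36 h at 37C. ONE-Glo luminescence was read; sodium butyrate at 4.5 mM final served as control.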
FLuc counter – firefly luciferase modulation, counter-screen for miR-21 project. AID 588342. purified FLuc, Km substrates, luminescence inhibition. hit rate 6.9% among 360,000. Potency, µM (doses to about 57.5 µM), hits mostly inhibitors. P08659; further: nearly all actives have a fitted effect of over 55% in size
Target sequence (P08659 whole entry, looked up): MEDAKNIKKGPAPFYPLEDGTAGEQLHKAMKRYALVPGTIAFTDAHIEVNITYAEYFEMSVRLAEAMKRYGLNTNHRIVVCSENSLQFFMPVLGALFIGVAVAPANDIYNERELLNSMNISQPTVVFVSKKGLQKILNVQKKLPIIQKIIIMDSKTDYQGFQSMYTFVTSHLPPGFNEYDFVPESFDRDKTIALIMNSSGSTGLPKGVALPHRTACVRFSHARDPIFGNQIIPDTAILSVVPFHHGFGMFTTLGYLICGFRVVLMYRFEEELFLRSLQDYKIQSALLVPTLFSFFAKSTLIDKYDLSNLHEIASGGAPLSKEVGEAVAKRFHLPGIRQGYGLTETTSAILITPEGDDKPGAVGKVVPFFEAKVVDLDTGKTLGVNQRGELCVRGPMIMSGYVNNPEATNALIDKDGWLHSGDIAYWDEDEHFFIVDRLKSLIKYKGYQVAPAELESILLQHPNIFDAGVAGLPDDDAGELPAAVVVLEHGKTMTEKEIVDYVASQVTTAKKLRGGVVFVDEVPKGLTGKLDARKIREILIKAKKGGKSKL
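Biochemical qHTS of compounds, final roughly 60 µM downward over six points, against 10 nM purified firefly luciferase using Km concentrations of substrates (10 uM D-luciferin, 10 uM ATP) in Tris acetate pH 7.5 buffer; luminescence output.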
Rab9 promoter act – Rab9 promoter activation | Huh7 Rab9 promoter-luciferase reporter, luminescence, 24 h | Potency, µM (doses to about 9.22 µM), actives largely listed as activators | hit rate 2.8% among 320,000 | AID 485297; further: nearly all actives have a fitted effect of over 60% in size
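Quantitative HTS format; Huh7 Rab9-luciferase reporter cells (1500/well) receive compound 2 h post-plating, incubate 24 h at 37 °C, then get luciferase reagent for 10 min before luminescence reading.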
Numbers stand for hits; 0 = inactive; ? = inconclusive; - = no result shown; [ ] = remark or other dose. Sampled rows, rich in hits. Any-hit rate of the full collection: about 7.5%. The call rests on the fitted dose curve; in most records, active means well fitted curve in the direction sought with a large enough effect; inconclusive means small, poorly fitted or top-dose-only effect, or another doubt; inactive means no such curve, though single readings can be large; an effect the other way counts as inactive or inconclusive.

SMILES	KinaseGlo FLuc	ELG1 genotoxic	NPC1 prom act	SMN2 splice up	FLuc counter	Rab9 promoter act
Cc1nnc2c3cnn(-c4ccc(Cl)cc4)c3ncn12	0	20.6µM	?	0	?	?
CC1CCCN(Cc2c(O)ccc3c2O/C(=C\c2ccco2)C3=O)C1 (stereo unspecified)	0	0	0	0	0	0
Cc1ccc(C(=O)OCc2nc3ccccc3s2)o1	-	?	0	-	15µM	?
COc1cccc(/C=N/NC(=O)CNC(=O)/C=C\c2ccccc2)c1O	-	0	0	-	11µM	0
CC(C)(C)C(=O)OCc1nc(-c2ccc3c(c2)OCCO3)cs1	-	?	2.8µM	-	0.54µM	3.2µM
Cc1ccc(C(=O)NCCCN2CCOCC2)c(C)c1	-	0	0	-	0	0
CC(=O)c1ccc(NC(=O)CSc2ccc(-c3ccc(-n4cccn4)cc3)nn2)cc1	-	?	0	-	?	0
O=C(Nc1ccc(N2CCCCC2)cc1)c1ccc2ccccc2n1	0	?	?	0	4.78µM	2.82µM
Cc1ccc(CNC(=O)CSc2ccsc2[N+](=O)[O-])cc1	0	?	?	?	?	1.4µM
COC(=O)c1ccccc1S(=O)(=O)N1CCc2nc(-c3ccc(OC)cc3C)c3c(c2C1)CO[C@@H](c1ccccc1)C3	0[7.66 µM]	-	-	0[9.22 µM]	-	-
CC(C)C[C@H](NC(=O)C1CCN(S(=O)(=O)c2ccccc2)CC1)C(=O)NCc1ccccn1	-	0	0	-	0	0
C/C(=N/NC(=O)OC(C)(C)C)c1ccco1	0	?	?	14µM	19µM	2.5µM
COc1ccc(-n2nc(C(=O)NCC(=O)N3CCN(Cc4ccc5c(c4)OCO5)CC3)c3ccccc3c2=O)cc1OC	0	0	0	0	0	0
COc1ccc(OC)c(N/C(C)=C/C(=O)c2ccncc2)c1	-	0	0	-	0	0
COc1cccc(/C=C/C(=O)c2ccc[nH]2)c1	0	3.7µM	3.2µM	?	2.1µM	3.2µM
O=C(Nc1ccc(Nc2ccccc2)cc1)c1ccc(F)cc1	-	0	0	-	19µM	0
CCOC(=O)CNC(=O)Nc1nnc(-c2ccc(OCC)cc2)o1	0	0	0	0	12µM	0
Cc1cc(C)nc(NC(=O)c2ccc(Cl)cc2[N+](=O)[O-])c1	0	0	0	0	0	0
C/C(=N\NC(=O)c1cc(-c2ccco2)nc2ccccc12)c1cccnc1	0	0	0	0	13.5µM	0
COC(=O)[C@]1(Cc2ccccc2)N[C@H](CN(C)C(=O)c2ccc(F)cc2)[C@@H]2C(=O)N(C)C(=O)[C@@H]21	-	0	-	-	-	-
CCOc1ccc(NC(=O)c2oc3ccccc3c2NC(=O)c2ccc(OC)cc2OC)cc1	-	-	-	0	0	-
Cc1ccc(C)c(NS(=O)(=O)c2cc3c(cc2Cl)NC(=O)CO3)c1	-	-	-	-	0	-
Cc1c(C(=O)N/N=C/c2cccs2)nc2ccccn12	0	0	0	0	0	0
O=C(Oc1ccc(Cl)cc1)c1ccc2nccnc2c1	0	0	0	0	3.8µM	0
Cc1cccc(/C=C2\CS/C(=C\c3cccc(C)c3)C2=O)c1	0	0	0	0	8.49µM	0
SMILES	KinaseGlo FLuc	ELG1 genotoxic	NPC1 prom act	SMN2 splice up	FLuc counter	Rab9 promoter act
O=C(NNc1nc2ccccc2s1)Nc1ccc(Cl)c(Cl)c1	-	0	0	-	?	0
COc1ccc(NC(=O)Cn2c(=O)n(Cc3ccccc3)c(=O)c3oc4ccccc4c32)cc1Cl	-	-	-	-	2.39µM	-
CC(C)(C)c1ccc(-c2noc(CCC(=O)NCc3ccco3)n2)cc1	0	0	0	0	2.69µM	0
CCc1cccc(NC(=O)c2cc3c(=O)n(Cc4ccc(OC)cc4)ccc3nc2C)c1	-	-	-	-	0	-
NC(=O)c1c(/N=C/c2cccs2)sc2c1CCCC2	-	0	1.3µM	-	12µM	?
CC(C)CCNC(=O)/C=C/c1ccc(Br)cc1	0	0	0	0	13µM	0
CNc1cc([N+](=O)[O-])ccc1N/C=C/C(=O)c1ccc2c(c1)OCO2	0	0	0	0	0	0
Cc1ccsc1C(=O)Nc1ccccc1N1CCOCC1	0	0	0	0	19µM	0
O=C(NCc1ccncc1)c1ccc2nc(Cc3ccccc3F)oc2c1	-	0	0	-	0	0
O=C(c1ccc2nc(Cc3ccccc3F)oc2c1)N1CCCC1	-	10µM	2.8µM	-	9.5µM	1.3µM
COc1ccc2nc(NC(=O)CSc3nc(SC)ns3)sc2c1	0	0	0	?	?	?
Cc1cc(C)cc(NC(=O)CSc2nc3c([nH]c4ccccc43)c(=O)n2-c2ccc(F)cc2)c1	-	-	-	-	0	-
O=C(Oc1ccc2ccccc2c1Cl)N1CCCCCC1	0	?	1.12µM	12.6µM	1.07µM	0.562µM
